Experimental data taken from PubChem BioAssay (NCATS).
Inconclusive results are not listed. Values without a mark were called inactive. Calls of active or inactive are those of the source. The call rests on the fitted dose curve; in most records, active means well fitted curve in the direction sought with a large enough effect; inconclusive means small, poorly fitted or top-dose-only effect, or another doubt; inactive means no such curve, though single readings can be large; an effect the other way counts as inactive or inconclusive.

What was measured:
KB-3-1 = assay: Cytotoxic Profiling of Annotated Libraries Using Quantitative High-Throughput Screening (AID 1296008); conditions: Five cell lines viability, CellTiter-Glo ATP luminescence, 48-72 h; max response: stronger effect = lower value; further: nearly all actives have a fitted effect of over 60% in size
Outline: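 Compounds were pin-transferred onto cells and incubated 48 or 72 hr at 37 degree Celsius, 95% humidity. CellTiter-Glo was added, plates sat 10 min at room temperature, then ATP-coupled luminescence was imaged as the viability read-out.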

HeLa = assay: Primary qHTS to identify gynecologic anti-cancer compounds using libraries of approved drugs and bioactive compounds (AID 1345084); conditions: Gynecologic cancer cell panel viability, ATPlite luminescence, 48 h; series mostly up to 57.5 µM; further: nearly all actives have a fitted effect of over 55% in size
Outline: (§1)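 In this quantitative HTS, cell killing is estimated from loss of ATP-dependent luciferase light. Cells see five compound concentrations over a 48 h exposure.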

OV90 = assay: as above; conditions: Gynecologic cancer cell panel viability, ATPlite luminescence, 48 h; series mostly up to 57.5 µM
Outline: as §1

CAOV3 = assay: as above; conditions: Gynecologic cancer cell panel viability, ATPlite luminescence, 48 h; series mostly up to 57.5 µM
Outline: as §1

C33A = assay: as above; conditions: Gynecologic cancer cell panel viability, ATPlite luminescence, 48 h; series mostly up to 57.5 µM
Outline: as §1

Es-2 = assay: as above; conditions: Gynecologic cancer cell panel viability, ATPlite luminescence, 48 h; series mostly up to 57.5 µM
Outline: as §1

JEG-3 = assay: as above; conditions: Gynecologic cancer cell panel viability, ATPlite luminescence, 48 h; series mostly up to 57.5 µM
Outline: as §1

CASKI = assay: as above; conditions: Gynecologic cancer cell panel viability, ATPlite luminescence, 48 h; series mostly up to 57.5 µM
Outline: as §1

Hek293T = assay: as above; conditions: Gynecologic cancer cell panel viability, ATPlite luminescence, 48 h, control line for the selectivity index; series mostly up to 57.5 µM
Outline: as §1
On the % scale 0 is the no-effect control and ±100 the full control effect; potency means the concentration at half of the fitted maximal effect.

CC(=O)NC1=NN(C(C)=O)C(C)(c2ccccc2)S1 (stereo not given)
Potency (KB-3-1): 5.17 µM (active) | Potency (HeLa): 14.1 µM (active) | Potency (OV90): inactive

C/C=C/c1ccc(O[C@@H]2O[C@H](CO)[C@@H](O)[C@H](O)[C@H]2O)c(OC)c1
max response (KB-3-1): -6.82% | Potency (OV90): inactive

CC(O)c1cc(C(=O)N[C@@H](C)Cn2ccc(-c3ccc(C#N)c(Cl)c3)n2)n[nH]1 (stereo not given in full)
max response (KB-3-1): -27.8% | Potency (CAOV3): inactive | Potency (OV90): inactive

CN(C)c1ccc2c(c1)OC(N)=C(C#N)C2c1cccc(C(F)(F)F)c1 (stereo not given)
Potency (KB-3-1): 0.291 µM (active) | Potency (C33A): 0.631 µM (active) | Potency (Es-2): 1 µM (active) | Potency (HeLa): 0.501 µM (active) | Potency (JEG-3): 0.282 µM (active) | Potency (OV90): 1.41 µM (active)

c1cc(Nc2cc(C3CC3)[nH]n2)nc(Nc2ccc3nc[nH]c3c2)n1
Potency (KB-3-1): 1.3 µM (active) | Potency (CASKI): 1.78 µM (active) | Potency (Es-2): 12.6 µM (active) | Potency (JEG-3): inactive

Nc1nc(Nc2ccc(S(N)(=O)=O)cc2)n(C(=S)Nc2c(F)cccc2F)n1
Potency (KB-3-1): 1.3 µM (active) | Potency (C33A): inactive | Potency (CAOV3): inactive | Potency (CASKI): inactive | Potency (Es-2): inactive | Potency (HeLa): 15.8 µM (active) | Potency (JEG-3): inactive | Potency (OV90): inactive

Cc1cnc(Nc2ccc(F)cc2Cl)nc1-c1c[nH]c(C(=O)NC(CO)c2cccc(Cl)c2)c1 (stereo not given)
max response (KB-3-1): -9.44% | Potency (C33A): inactive | Potency (CAOV3): inactive | Potency (CASKI): inactive | Potency (Es-2): inactive | Potency (Hek293T): inactive | Potency (JEG-3): inactive

CC(C)[C@@](C)(O)[C@@H]1CN(c2nc(-c3[nH]nc4ncccc34)c(F)cc2Cl)CCN1
Potency (KB-3-1): 20.6 µM (active) | Potency (CASKI): inactive | Potency (Es-2): inactive | Potency (HeLa): inactive | Potency (Hek293T): inactive | Potency (JEG-3): 25.1 µM (active) | Potency (OV90): inactive

CCc1cccc(CC)c1NC(=O)c1nn(C)c2c1CCc1cnc(Nc3ccc(C(=O)NC4CCN(C)CC4)cc3OC(F)(F)F)nc1-2
Potency (KB-3-1): 5.63 µM (active) | Potency (C33A): inactive | Potency (CAOV3): inactive | Potency (CASKI): inactive | Potency (Es-2): inactive | Potency (HeLa): inactive | Potency (Hek293T): inactive | Potency (JEG-3): inactive | Potency (OV90): inactive

O=C(c1ccccc1)c1ccc2nc(NC(=O)c3csc(C4CCN(c5ncnc6ccsc56)CC4)n3)[nH]c2c1
Potency (KB-3-1): 8.2 µM (active) | Potency (C33A): 15.8 µM (active) | Potency (Hek293T): 8.91 µM (active) | Potency (JEG-3): inactive | Potency (OV90): 17.8 µM (active)

CCC(C)C(=O)OC1CC(O)C23C4OCC5(C(O)CC2C1(C)C(O)O4)C3C(=O)CC1(C)C(c2ccoc2)CC2OC215 (stereo not given)
Potency (KB-3-1): 1.78 µM (active) | Potency (CASKI): inactive | Potency (Hek293T): 10 µM (active) | Potency (JEG-3): inactive | Potency (OV90): 1.78 µM (active)

O=C(NCc1cccc(O)c1)Nc1nc(-c2ccncc2)cs1
max response (KB-3-1): -3.25% | Potency (C33A): inactive | Potency (CAOV3): inactive | Potency (CASKI): inactive | Potency (Es-2): inactive | Potency (Hek293T): inactive | Potency (JEG-3): inactive | Potency (OV90): inactive

COc1cc2nc(N3CCC(N4CCCCC4)CC3)nc(NC3CCCCCC3)c2cc1OC
Potency (KB-3-1): 5.8 µM (active) | Potency (C33A): 25.1 µM (active) | Potency (CAOV3): 7.08 µM (active) | Potency (OV90): 22.4 µM (active)

CNC(=O)c1ccccc1Nc1nc(Nc2ccc3c(c2OC)CCC[C@@H](N2CCN(CCO)CC2)C3)ncc1Cl
Potency (KB-3-1): 13 µM (active) | Potency (CASKI): 12.6 µM (active) | Potency (OV90): 7.94 µM (active)

COC(=O)C1(C)c2[nH]c3ccccc3c2CCN1C(=O)CCl (stereo not given)
Potency (KB-3-1): 20.6 µM (active) | Potency (OV90): inactive

COc1cc2ncnc(N3CCC(Oc4cnc5ccccc5n4)C3)c2cc1OC (stereo not given)
Potency (KB-3-1): 1.03 µM (active) | Potency (CASKI): 7.08 µM (active) | Potency (Es-2): 3.98 µM (active) | Potency (HeLa): 1.78 µM (active) | Potency (Hek293T): 3.55 µM (active)

Cc1ccccc1-n1c([C@H](C)Nc2nc(N)nc3nc[nH]c23)nc2cccc(C)c2c1=O
max response (KB-3-1): -12.5% | Potency (C33A): inactive | Potency (CASKI): 31.6 µM (active) | Potency (Hek293T): inactive | Potency (OV90): inactive

CC1(C)CC(=O)C2=C(C1)NC(=S)NC2c1cccc(O)c1 (stereo not given)
Potency (KB-3-1): 0.82 µM (active) | Potency (CAOV3): 3.55 µM (active) | Potency (HeLa): 7.94 µM (active) | Potency (OV90): inactive

CC(C)(C#N)c1ccc(N2C(=O)OCc3cnc4ccc(-c5cnc6ccccc6c5)cc4c32)cc1
Potency (KB-3-1): 6.51 µM (active) | Potency (Hek293T): 12.6 µM (active) | Potency (JEG-3): inactive

Cn1cncc1C(N)(c1ccc(Cl)cc1)c1ccc2c(c1)c(-c1cccc(Cl)c1)cc(=O)n2C (stereo not given)
Potency (KB-3-1): 16.4 µM (active) | Potency (CASKI): inactive | Potency (HeLa): inactive

COc1ccc(CC2C(=O)NC(C)C(=O)N(C)C3Cc4ccc(cc4)Oc4cc(ccc4OC4OC(CO)C(O)C(O)C4O)CC(C(=O)NC(C)C(=O)NC(C)C(=O)N2C)N(C)C3=O)cc1 (stereo not given)
Potency (KB-3-1): 0.138 µM (active) | Potency (CASKI): 0.631 µM (active) | Potency (Es-2): 0.398 µM (active) | Potency (HeLa): 2 µM (active) | Potency (Hek293T): 0.158 µM (active)

Cc1ccc(NC(=O)c2ccc(CN3CC[C@H](N(C)C)C3)c(C(F)(F)F)c2)cc1Nc1nccc(-c2cncnc2)n1
max response (KB-3-1): -1.65% | Potency (C33A): inactive | Potency (CAOV3): inactive | Potency (HeLa): inactive | Potency (Hek293T): inactive | Potency (JEG-3): inactive | Potency (OV90): 5.01 µM (active)

CN(C)c1nc(NC2CCC(NC(=O)c3ccc(F)c(F)c3)CC2)nc2ccccc12 (stereo not given)
Potency (KB-3-1): 23.1 µM (active) | Potency (CASKI): inactive | Potency (Hek293T): 28.2 µM (active) | Potency (OV90): 11.2 µM (active)

CCS(=O)(=O)N1CCN(c2ccc(Nc3ncc(C(N)=O)c(NC4CC4)n3)cc2)CC1
Potency (KB-3-1): 5.17 µM (active) | Potency (JEG-3): inactive | Potency (OV90): 12.6 µM (active)

C=CC(=O)Nc1cccc(CN2C(=O)N(c3c(Cl)c(OC)cc(OC)c3Cl)Cc3cnc(NCCCCN(CC)CC)nc32)c1
Potency (KB-3-1): 18.4 µM (active) | Potency (Es-2): inactive | Potency (Hek293T): inactive | Potency (JEG-3): inactive | Potency (OV90): inactive
